Assay in all cases: DAPPL (digital affinity profiling via proximity ligation, sequencing); 10 mM Tris-HCl pH 7.5, 50 mM NaCl, 1 mM DTT, 4% glycerol, room temperature, 30 min; GST-TFs on glutathione beads, 16-mer random dsDNA library, 0.1% formaldehyde crosslink after washing; high values mean tight binding
Common to all, as to settings: protein: recombinant; tags: N-terminal GST; dsDNA, one strand shown

One test addresses T1, FLI1 (Homo sapiens, UniProt Q01543 1-452).
T1 sequence: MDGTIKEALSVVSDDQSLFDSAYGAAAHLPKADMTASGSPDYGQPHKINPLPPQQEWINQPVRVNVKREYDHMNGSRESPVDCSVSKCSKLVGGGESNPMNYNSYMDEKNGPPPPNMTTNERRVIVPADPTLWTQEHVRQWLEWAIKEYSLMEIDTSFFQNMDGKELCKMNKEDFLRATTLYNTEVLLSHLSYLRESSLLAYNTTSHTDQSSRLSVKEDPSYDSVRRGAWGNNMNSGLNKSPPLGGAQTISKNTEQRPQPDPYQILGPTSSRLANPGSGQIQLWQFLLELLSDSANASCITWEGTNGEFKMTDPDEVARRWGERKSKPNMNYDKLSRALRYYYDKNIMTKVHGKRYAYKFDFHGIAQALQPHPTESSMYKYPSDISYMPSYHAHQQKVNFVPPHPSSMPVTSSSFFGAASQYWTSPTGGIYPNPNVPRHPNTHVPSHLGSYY
The method in brief:
(§1)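 Binding signal is each hexamer's read frequency for a factor divided by its frequency in the tag-only sample. The factors were GST-fused human transcription factors from yeast, captured on glutathione beads, DNA-barcoded and pooled with that sample. Pools were incubated with 200 nmole of a random double-stranded 16-mer DNA library in Tris/NaCl/DTT/glycerol buffer at room temperature for 30 min, then washed, crosslinked with 0.1% formaldehyde, proximity-ligated with BsaI/T4 ligase (1 h, 37 °C), PCR-amplified and sequenced on an Illumina NextSeq500.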

A further test has as its target T2, ELK1 (Homo sapiens, UniProt P19419 1-428).
T2 sequence: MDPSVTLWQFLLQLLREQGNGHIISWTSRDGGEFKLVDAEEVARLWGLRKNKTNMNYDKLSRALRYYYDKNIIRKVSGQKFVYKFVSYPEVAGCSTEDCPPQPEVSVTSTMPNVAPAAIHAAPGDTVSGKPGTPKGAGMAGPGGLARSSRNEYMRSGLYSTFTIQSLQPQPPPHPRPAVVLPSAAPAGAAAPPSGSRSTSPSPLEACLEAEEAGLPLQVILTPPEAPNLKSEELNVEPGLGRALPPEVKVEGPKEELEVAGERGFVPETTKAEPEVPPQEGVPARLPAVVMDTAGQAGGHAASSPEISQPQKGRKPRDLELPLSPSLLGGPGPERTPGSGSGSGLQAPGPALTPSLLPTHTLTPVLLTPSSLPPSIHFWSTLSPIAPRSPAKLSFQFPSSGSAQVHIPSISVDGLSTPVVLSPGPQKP
The method in brief:
as §1

The next test has as its target T3, GABPA (Homo sapiens, UniProt Q06546 1-454).
T3 sequence: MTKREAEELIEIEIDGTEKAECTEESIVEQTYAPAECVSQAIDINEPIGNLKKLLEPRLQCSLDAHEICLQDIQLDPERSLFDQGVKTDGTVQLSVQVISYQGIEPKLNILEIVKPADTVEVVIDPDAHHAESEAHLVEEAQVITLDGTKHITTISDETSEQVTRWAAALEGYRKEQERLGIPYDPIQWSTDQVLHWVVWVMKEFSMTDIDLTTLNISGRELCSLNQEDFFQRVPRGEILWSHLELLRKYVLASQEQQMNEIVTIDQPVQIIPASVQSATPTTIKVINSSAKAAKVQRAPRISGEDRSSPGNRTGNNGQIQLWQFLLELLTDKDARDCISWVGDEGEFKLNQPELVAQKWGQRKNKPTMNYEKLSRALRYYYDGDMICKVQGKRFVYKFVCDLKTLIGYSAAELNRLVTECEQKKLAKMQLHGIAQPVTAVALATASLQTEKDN
The method in brief:
as §1

The target in another test is T4, ERG (Homo sapiens, UniProt P11308 1-479).
T4 sequence: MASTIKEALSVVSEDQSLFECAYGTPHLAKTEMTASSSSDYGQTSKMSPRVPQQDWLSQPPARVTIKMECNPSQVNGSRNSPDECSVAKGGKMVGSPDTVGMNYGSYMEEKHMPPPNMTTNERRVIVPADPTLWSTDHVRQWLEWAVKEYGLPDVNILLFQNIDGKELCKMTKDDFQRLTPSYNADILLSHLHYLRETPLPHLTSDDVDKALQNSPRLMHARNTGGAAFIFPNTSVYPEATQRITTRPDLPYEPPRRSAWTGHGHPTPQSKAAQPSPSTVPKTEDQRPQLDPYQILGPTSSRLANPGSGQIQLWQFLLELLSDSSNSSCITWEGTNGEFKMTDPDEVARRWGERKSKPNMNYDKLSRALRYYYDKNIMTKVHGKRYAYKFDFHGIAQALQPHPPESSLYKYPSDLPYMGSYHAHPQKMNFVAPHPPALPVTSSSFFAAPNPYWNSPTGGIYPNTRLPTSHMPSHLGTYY
The method in brief:
as §1

The target in another test is ELF1 (Homo sapiens, UniProt P32519 1-619). The method in brief: as §1
ELF1, sequence (P32519 whole entry): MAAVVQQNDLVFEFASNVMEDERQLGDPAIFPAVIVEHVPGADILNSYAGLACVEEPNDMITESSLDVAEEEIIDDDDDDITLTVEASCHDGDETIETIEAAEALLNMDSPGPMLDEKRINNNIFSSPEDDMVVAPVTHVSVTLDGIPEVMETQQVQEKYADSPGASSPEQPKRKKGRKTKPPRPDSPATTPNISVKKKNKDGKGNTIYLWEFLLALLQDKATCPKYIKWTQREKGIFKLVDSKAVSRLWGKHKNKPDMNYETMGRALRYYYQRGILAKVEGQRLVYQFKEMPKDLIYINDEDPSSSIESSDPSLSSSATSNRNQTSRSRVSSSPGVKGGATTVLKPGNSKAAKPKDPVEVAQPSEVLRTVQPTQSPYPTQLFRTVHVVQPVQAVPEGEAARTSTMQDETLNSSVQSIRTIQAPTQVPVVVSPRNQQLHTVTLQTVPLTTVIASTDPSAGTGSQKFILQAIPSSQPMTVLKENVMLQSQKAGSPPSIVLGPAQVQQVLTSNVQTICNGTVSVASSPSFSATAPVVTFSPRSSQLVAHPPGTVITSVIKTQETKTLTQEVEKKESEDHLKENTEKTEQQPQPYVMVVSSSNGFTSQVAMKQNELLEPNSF
A further test has as its target T5, EHF (Homo sapiens, UniProt Q9NZC4 1-300).
T5 sequence: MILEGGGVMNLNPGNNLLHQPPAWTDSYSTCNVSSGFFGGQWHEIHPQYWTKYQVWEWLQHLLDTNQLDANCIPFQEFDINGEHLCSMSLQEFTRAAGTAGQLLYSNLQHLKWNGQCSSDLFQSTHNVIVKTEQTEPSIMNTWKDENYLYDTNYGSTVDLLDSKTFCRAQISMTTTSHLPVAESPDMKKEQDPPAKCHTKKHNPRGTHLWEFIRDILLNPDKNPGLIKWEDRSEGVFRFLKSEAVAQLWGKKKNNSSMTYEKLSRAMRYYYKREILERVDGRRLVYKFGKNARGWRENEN
In outline: as §1

A further test concerns the target SPI1 (Homo sapiens, UniProt P17947 1-270). In outline:
as §1

The target of another test is SPIB (Homo sapiens, UniProt Q01892 1-262). In outline: as §1
SPIB, sequence (Q01892 whole entry): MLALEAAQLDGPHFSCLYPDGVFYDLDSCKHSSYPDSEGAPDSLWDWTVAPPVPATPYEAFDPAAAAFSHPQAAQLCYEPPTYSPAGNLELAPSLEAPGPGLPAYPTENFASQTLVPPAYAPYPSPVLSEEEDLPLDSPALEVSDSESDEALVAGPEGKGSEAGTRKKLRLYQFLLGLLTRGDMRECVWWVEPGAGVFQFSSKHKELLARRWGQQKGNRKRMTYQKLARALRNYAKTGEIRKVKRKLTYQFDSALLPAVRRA
The target in another test is T6, ELK3 (Homo sapiens, UniProt P41970 1-407).
T6 sequence: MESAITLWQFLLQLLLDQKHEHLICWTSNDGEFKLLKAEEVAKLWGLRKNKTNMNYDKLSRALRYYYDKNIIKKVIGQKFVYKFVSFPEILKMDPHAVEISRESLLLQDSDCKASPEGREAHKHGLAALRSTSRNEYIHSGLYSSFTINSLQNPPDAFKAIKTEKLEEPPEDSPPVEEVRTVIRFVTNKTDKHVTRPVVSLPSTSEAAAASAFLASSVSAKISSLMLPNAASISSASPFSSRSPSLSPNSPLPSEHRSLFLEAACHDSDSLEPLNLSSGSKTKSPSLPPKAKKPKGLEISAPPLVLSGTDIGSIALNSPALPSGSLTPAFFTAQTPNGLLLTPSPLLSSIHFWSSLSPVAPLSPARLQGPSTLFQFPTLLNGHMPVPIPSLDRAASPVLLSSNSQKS
The method in brief: as §1

A further test concerns the target T7, FEV (Homo sapiens, UniProt Q99581 1-238).
T7 sequence: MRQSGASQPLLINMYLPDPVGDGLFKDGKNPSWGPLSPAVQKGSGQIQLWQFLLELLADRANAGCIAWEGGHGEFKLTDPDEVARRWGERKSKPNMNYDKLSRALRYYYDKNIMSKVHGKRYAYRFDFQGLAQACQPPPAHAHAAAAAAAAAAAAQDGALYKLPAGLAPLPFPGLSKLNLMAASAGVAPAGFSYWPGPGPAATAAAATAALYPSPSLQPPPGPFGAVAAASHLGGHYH
In outline:
as §1

A further test concerns the target ETV5 (Homo sapiens, UniProt P41161 1-510). The method in brief: as §1
The target in another test is T8, SPIC (Homo sapiens, UniProt Q8N5J4 1-248).
T8 sequence: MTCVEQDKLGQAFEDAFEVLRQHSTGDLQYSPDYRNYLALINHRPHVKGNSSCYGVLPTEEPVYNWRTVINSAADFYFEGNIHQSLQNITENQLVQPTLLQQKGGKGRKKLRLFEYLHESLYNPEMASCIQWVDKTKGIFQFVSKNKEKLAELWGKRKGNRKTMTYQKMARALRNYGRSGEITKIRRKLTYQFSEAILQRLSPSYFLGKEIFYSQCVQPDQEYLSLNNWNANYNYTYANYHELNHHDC
In outline:
as §1

The target of a further test is ELF4 (Homo sapiens, UniProt Q99607 1-663). In outline: as §1
ELF4, sequence (Q99607 whole entry): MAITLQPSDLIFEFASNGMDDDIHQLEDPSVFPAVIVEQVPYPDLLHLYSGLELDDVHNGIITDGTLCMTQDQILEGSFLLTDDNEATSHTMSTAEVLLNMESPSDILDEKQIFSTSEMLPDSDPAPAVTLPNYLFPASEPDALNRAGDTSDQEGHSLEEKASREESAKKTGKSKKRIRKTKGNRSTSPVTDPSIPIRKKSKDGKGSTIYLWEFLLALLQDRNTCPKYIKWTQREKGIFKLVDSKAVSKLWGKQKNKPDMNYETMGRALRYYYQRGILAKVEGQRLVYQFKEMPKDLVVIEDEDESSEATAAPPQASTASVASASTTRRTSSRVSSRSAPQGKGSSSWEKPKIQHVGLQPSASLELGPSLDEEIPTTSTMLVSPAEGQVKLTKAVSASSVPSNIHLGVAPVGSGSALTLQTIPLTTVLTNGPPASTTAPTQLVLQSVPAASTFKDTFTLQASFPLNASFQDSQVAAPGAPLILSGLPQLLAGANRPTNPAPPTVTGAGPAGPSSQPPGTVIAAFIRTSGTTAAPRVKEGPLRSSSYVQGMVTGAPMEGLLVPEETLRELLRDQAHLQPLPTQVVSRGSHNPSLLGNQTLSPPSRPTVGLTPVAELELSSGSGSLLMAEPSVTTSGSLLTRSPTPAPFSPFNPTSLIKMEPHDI
Another test concerns the target T9, ELK4 (Homo sapiens, UniProt P28324-2 1-405).
T9 sequence: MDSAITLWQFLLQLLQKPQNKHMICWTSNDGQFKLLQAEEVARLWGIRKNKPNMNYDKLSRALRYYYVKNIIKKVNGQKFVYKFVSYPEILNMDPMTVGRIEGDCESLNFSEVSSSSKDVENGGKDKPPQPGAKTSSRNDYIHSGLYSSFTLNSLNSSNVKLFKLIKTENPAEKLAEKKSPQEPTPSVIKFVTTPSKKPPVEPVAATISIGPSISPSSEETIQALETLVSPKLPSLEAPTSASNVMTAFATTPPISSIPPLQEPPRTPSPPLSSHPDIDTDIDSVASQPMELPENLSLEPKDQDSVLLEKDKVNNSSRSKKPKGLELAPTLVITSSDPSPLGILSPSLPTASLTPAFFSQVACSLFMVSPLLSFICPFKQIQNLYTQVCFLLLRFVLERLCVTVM
In outline:
as §1

A further test addresses T10, ETV2 (Homo sapiens, UniProt O00321 1-342).
T10 sequence: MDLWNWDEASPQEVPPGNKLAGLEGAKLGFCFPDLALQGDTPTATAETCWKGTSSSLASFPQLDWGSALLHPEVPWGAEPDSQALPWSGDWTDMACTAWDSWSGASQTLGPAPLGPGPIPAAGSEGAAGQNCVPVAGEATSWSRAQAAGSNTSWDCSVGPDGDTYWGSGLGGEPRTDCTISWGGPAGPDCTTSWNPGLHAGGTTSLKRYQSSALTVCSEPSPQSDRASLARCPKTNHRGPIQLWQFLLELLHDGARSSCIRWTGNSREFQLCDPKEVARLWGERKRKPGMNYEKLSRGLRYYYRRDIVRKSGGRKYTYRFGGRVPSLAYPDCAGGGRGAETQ
In outline: as §1

The target in another test is T11, ELF3 (Homo sapiens, UniProt P78545 1-371).
T11 sequence: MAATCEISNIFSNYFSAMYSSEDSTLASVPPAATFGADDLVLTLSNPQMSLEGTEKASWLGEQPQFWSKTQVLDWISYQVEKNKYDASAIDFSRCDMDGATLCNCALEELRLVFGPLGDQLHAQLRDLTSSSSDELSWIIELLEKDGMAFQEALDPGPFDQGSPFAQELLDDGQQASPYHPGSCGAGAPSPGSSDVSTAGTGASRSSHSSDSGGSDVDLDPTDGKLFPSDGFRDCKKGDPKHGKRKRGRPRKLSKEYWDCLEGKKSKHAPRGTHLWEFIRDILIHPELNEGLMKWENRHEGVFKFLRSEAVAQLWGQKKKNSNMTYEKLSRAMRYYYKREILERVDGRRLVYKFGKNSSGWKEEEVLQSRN
In outline: as §1

The next test concerns the target CRX (Homo sapiens, UniProt O43186 1-299). In outline: as §1
For another test, the target named is ETV1 (Homo sapiens, UniProt P50549 1-477). In outline:
as §1

CRX, sequence (O43186 whole entry): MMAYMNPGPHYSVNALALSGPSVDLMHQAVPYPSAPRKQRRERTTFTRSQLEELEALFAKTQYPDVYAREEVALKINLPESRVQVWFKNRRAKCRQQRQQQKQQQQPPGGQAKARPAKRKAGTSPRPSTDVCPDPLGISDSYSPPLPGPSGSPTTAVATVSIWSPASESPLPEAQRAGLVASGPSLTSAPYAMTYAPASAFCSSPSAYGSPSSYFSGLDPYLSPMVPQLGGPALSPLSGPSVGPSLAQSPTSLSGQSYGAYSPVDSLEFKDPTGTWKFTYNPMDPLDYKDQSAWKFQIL
ETV1, sequence (P50549 whole entry): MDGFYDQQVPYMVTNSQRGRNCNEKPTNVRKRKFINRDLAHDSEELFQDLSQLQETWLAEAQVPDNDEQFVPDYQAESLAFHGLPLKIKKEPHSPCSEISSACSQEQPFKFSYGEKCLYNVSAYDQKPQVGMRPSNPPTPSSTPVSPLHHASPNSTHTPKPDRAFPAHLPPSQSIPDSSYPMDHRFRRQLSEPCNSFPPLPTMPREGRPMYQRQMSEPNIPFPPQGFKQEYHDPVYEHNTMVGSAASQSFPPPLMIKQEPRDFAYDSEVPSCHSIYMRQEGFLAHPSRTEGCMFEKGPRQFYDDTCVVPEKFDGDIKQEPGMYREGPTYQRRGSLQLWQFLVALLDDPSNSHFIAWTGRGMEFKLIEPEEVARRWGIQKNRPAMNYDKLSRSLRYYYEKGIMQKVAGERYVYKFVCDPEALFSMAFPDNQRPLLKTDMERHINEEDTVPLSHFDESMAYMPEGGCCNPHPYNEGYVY
ETV5, sequence (P41161 whole entry): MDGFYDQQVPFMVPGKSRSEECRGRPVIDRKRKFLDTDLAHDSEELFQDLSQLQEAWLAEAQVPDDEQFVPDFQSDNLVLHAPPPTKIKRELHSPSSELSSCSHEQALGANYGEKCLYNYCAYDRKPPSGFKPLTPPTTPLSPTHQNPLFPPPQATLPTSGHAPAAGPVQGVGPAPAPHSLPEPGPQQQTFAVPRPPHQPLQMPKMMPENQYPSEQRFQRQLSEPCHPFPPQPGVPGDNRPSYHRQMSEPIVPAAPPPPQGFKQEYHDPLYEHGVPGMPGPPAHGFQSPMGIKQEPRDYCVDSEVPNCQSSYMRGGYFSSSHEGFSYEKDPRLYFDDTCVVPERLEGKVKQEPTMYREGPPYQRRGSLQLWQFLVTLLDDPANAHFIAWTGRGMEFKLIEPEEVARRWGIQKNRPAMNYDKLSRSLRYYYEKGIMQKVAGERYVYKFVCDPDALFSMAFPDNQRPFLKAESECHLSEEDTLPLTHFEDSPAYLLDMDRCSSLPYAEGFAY

On to TCACCC, for which the binding signal was 1.23 fold enrichment (6-mer frequency, TF over GST control) with FLI1; 1.23 fold enrichment (6-mer frequency, TF over GST control) in the test with ELK1; 1.21 fold enrichment (6-mer frequency, TF over GST control) with GABPA; 1.13 fold enrichment (6-mer frequency, TF over GST control) in the test with ERG; 1.2 fold enrichment (6-mer frequency, TF over GST control) in the test with ELF1; 1.06 fold enrichment (6-mer frequency, TF over GST control) with EHF. For the same sequence, the binding signal was 1.12 fold enrichment (6-mer frequency, TF over GST control) in the test with SPI1; 1.2 fold enrichment (6-mer frequency, TF over GST control) in the test with SPIB; 1.15 fold enrichment (6-mer frequency, TF over GST control) with ELK3; 1.15 fold enrichment (6-mer frequency, TF over GST control) in the test with FEV; 1.18 fold enrichment (6-mer frequency, TF over GST control) with ETV5; 1.13 fold enrichment (6-mer frequency, TF over GST control) in the test with SPIC. Also, the binding signal with ELF4 was 1.21 fold enrichment (6-mer frequency, TF over GST control); with ELK4, 1.16 fold enrichment (6-mer frequency, TF over GST control); in the test with ETV2, 1.01 fold enrichment (6-mer frequency, TF over GST control); with ELF3 it was 1.16 fold enrichment (6-mer frequency, TF over GST control); with CRX it was 1.02 fold enrichment (6-mer frequency, TF over GST control); with ETV1, 1.18 fold enrichment (6-mer frequency, TF over GST control).

(Values after publication PMC7862700, “An all-to-all approach to the identification of sequence-specific readers for epigenetic DNA modifications on cytosine”.)
